Among all 320,000 compounds or so, about 22,000 (6.9%) were called active. About 27% were inconclusive and are not listed. The sample holds actives, similar compounds and a random draw of the others, so the mix is not that of the screen. Calls come from the whole dose curve; as a rule, active = well fitted inhibition curve with a large enough effect; inconclusive = small, poorly fitted or top-dose-only effect, or another doubt; inactive = no such curve, though single readings can be large or run the other way.
Experiment: Primary qHTS for delayed death inhibitors of the malarial parasite plastid, 96 hour incubation
Conditions: P. falciparum luciferase reporter growth; series mostly up to 28.7 µM; activity change, negative = inhibition: at the top concentration
Method in brief: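 Readout is luminescence from an integrated firefly luciferase in P. falciparum. Red cells, 2% hematocrit and 0.05% parasitemia final, were cultured with compound through two parasite generations (96 hours) at 37 C, 5% CO2.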
% is set by controls: 0 for no effect and ±100 for the full control effect; potency is the fitted concentration of half-maximal effect.

Structure (SMILES)	Potency	activity change, negative = inhibition
c1ccc(NCc2cccc3ccccc23)nc1		-21% (inactive)
CCCCNC(=O)C1(O)c2ccccc2NC(=O)N1c1ccc(Cl)cc1 (stereo not drawn)		11.4% (inactive)
COc1ccc(-c2cc(-c3ccc(N)cc3)nc(N)c2C#N)cc1OC		5.39% (inactive)
Cc1nn(-c2ccccc2)c2c1C(c1ccc(F)cc1)C(C#N)=C(N)O2 (stereo not drawn)		52.7% (inactive)
O=C(O)c1ccc(F)c(S(=O)(=O)Nc2ccccc2)c1		24.9% (inactive)
Cc1cccc(C(=O)Nc2ccc(Oc3cnccn3)cc2)c1		63.5% (inactive)
CC(=O)c1ccc(S(=O)(=O)NCc2nnnn2-c2ccccc2)cc1		-8.2% (inactive)
CNS(=O)(=O)c1cccc(C(=O)OCC(=O)N2c3ccccc3NC(=O)C2(C)C)c1		-26.3% (inactive)
Cc1ccccc1N1CC(C(=O)Nc2ccc3c(c2)OCO3)CC1=O (stereo not drawn)		11.6% (inactive)
Cc1ccc(NC(=S)NC2CCCC2)cc1		60.3% (inactive)
COc1ccc(-c2nc3cc([N+](=O)[O-])ccc3o2)cc1OC		-9.95% (inactive)
COc1ccc(CNC(=O)C(=O)NCC2OCCN2C(=O)c2ccc(OC)cc2)cc1 (stereo not drawn)		-5.85% (inactive)
CC(C)[C@H](NC(=O)N1CC(=O)Nc2ccccc21)C(=O)N[C@@H](Cc1c[nH]c2ccccc12)C(=O)O		-23.4% (inactive)
O=C(CNC(=O)C12CC3CC(CC(C3)C1)C2)OCC(=O)N1CCCCC1		-0.439% (inactive)
Cc1ccc(S(=O)(=O)Nc2nc(CN3CCOCC3)nc3sc(C)c(C)c23)cc1		1.88% (inactive)
COCCn1c(SCC(=O)Nc2cc(Cl)ccc2OC)nc2c(c1=O)SC(C)C2 (stereo not drawn)	3.7 µM (active)	
COc1ccc(S(=O)(=O)N2CCN(C(=S)NCC3CCCO3)CC2)cc1OC (stereo not drawn)		-5.09% (inactive)
CCOC(=O)C1=C(O)/C(=C/c2ccc(OCC(=O)Nc3ccc(C)cc3)cc2)N=C1C		-6.91% (inactive)
COc1ccc(CNC(=O)c2cc(C(=O)C3CC3)c[nH]2)cc1		12.8% (inactive)
COc1ccc(N2C(=O)CN=C2Nc2cccc(C)c2C)cc1OC		25.7% (inactive)
Cc1ccc(C(=O)N/C(=C\c2ccco2)C(=O)NC2CCS(=O)(=O)C2)cc1 (stereo not drawn)		38.1% (inactive)
CC(C)Oc1ccc(C(=O)NCC(=O)Nc2ccc3c(c2)CCC3)cc1		36.9% (inactive)
O=C(CN(Cc1ccccc1)C(=O)CCC(=O)Nc1ccccn1)NCCc1ccccc1	13.1 µM (active)	

Structure (SMILES)	Potency	activity change, negative = inhibition
Cc1cc(=O)[nH]c2nnnn12		26% (inactive)
Cc1ccc(C)c(NC(=O)COC(=O)CSc2ccccc2)c1		-20.2% (inactive)
O=C(CN(Cc1ccc(Br)cc1)S(=O)(=O)c1ccccc1)NCc1ccncc1		16.3% (inactive)
OC(CNCc1ccc2c(c1)OCO2)COc1ccccc1 (stereo not drawn)		-21.4% (inactive)
COc1ccc(/C=C/C(=O)Nc2ccc3c(c2)OCCO3)cc1OC		-3.91% (inactive)
O=C(NCc1ccccc1)C(c1ccccc1)N(C(=O)c1csnn1)c1ccc(F)cc1 (stereo not drawn)		7.01% (inactive)
Cc1ccc(NC(=O)c2cnc(SCC(=O)NCC3CCCO3)n(C)c2=O)cc1 (stereo not drawn)		38% (inactive)
O=C(c1ccc2nc(N3CCOCC3)sc2c1)N1CCN(c2ccc(Cl)cc2)CC1		33.2% (inactive)
COc1ccc(CN(C)C(=O)Cc2c[nH]c3ccccc23)c(OC)c1OC		5.46% (inactive)
Cc1ccc(OCC(=O)Nc2ccc3oc(=O)ccc3c2)cc1C		11.3% (inactive)
CCN(CC(=O)NCc1cccs1)S(=O)(=O)c1ccc(NC(C)=O)cc1		-23.3% (inactive)
CC1CCCCN1C(=O)Cn1c(=O)oc2cc(S(=O)(=O)N3CCCCC3)ccc21 (stereo not drawn)		-24% (inactive)
Cc1nn2c(NCCN(C)C)c3c(nc2c1-c1ccccc1)CCC3	11.7 µM (active)	
CC(C)(C)NC(=O)C(=O)NCc1ccncc1	3.29 µM (active)	
COc1ccc2[nH]c(C)c(CCN(Cc3cccs3)C(=S)Nc3ccccc3OC)c2c1	13.1 µM (active)	
Cc1ccc(C2CC(c3cccc(NS(C)(=O)=O)c3)=NN2S(C)(=O)=O)cc1 (stereo not drawn)		39.8% (inactive)
COc1ccc(/C=N/NC(=O)C2CC2)c(OC)c1OC		103% (inactive)
O=C(CSc1nnnn1-c1ccc2c(c1)CCC2)Nc1ccc2c(c1)OCCO2	10.4 µM (active)	
CC(C)c1nc2sc3c(c2c(=O)n1N)CC(C)(C)OC3	4.65 µM (active)	
COc1ccc(NC(=O)CN(C)C(=O)c2ccc(COc3ccccc3)o2)cc1		-4.52% (inactive)
CSc1ccccc1NC(=O)c1cc(Cl)sc1Cl		-2.6% (inactive)
CCc1cc(C(=O)Nc2nnc(C3CC3)s2)sc1C		31% (inactive)
Cc1ccc(C(=O)N/C(=C/c2cccs2)C(=O)NCC2CCCO2)cc1 (stereo not drawn)		32.8% (inactive)

Structure (SMILES)	Potency	activity change, negative = inhibition
CSCCC1NC2(C(=O)Nc3ccc(Cl)cc32)[C@@H]2C(=O)N(C3CCCC3)C(=O)[C@H]12 (stereo partly drawn)	11.7 µM (active)	
CCOc1ccc(S(=O)(=O)N2CCC(C(=O)NCc3ccccn3)CC2)cc1Cl		-3.21% (inactive)
O=C(NCc1cccs1)c1ccc(Br)o1		26.7% (inactive)
COc1ccccc1N1CCN(C(=O)CSc2ncnc3c2cnn3-c2ccc(C)c(C)c2)CC1		3.67% (inactive)
Cc1cccc(Cn2cnc3c(N)c(C)c(C)cc32)c1	10.4 µM (active)	
Cc1ccc(NC(=O)CN2C(=O)NC(C)(c3ccc(Cl)cc3)C2=O)c(Br)c1 (stereo not drawn)		9.53% (inactive)
COc1cccc(-c2nn(-c3ccccc3)cc2/C=C(\C#N)C(=O)NCCCn2ccnc2)c1	1.65 µM (active)	
COC(=O)CSc1ncnc2c1cnn2-c1ccc(C)cc1C		87.9% (inactive)
Cc1cccc(NC(=O)C2CCN(S(=O)(=O)c3cccc4cccnc34)CC2)c1	5.86 µM (active)	
O=[N+]([O-])c1cc(C(F)(F)F)ccc1NCCc1ccncc1		15.8% (inactive)
CC(=O)Nc1ccc(C(=O)Nc2nc(-c3cc(C)n(Cc4ccccc4)c3C)cs2)cc1	4.15 µM (active)	
Cc1ccc(NC(=O)c2nc[nH]c2C(=O)N[C@@H](CCCCNC(=O)OC(C)(C)C)C(=O)OC(C)(C)C)cc1	11.7 µM (active)	
Cc1noc(C)c1COc1ccc(C(=O)NCCOc2ccccc2)cc1		34.1% (inactive)
O=C1CCNCCN1[C@H](CO)Cc1ccccc1		-16.3% (inactive)
Cc1ccc(C(=O)N/C(=C\c2cn(S(=O)(=O)N(C)C)c3ccccc23)C(=O)N2CCCC2)cc1		0% (inactive)
Cc1ccc(NS(=O)(=O)c2ccc3c(c2)CC(=O)N3)cc1Cl		14% (inactive)
COc1ccc(CC(=O)N/N=C(\C)c2ccccn2)cc1	3.29 µM (active)	
NS(=O)(=O)c1ccc(CCNC(=O)c2nc(CS(=O)(=O)c3ccc(Cl)cc3)no2)cc1		22.4% (inactive)
O=C(CN(C(=O)c1nsc(Cl)c1Cl)c1cccc(F)c1)NC1CCCC1		-1.32% (inactive)
CC1CCCCN1S(=O)(=O)c1ccc(C(=O)Nc2nnc(-c3cccs3)o2)cc1 (stereo not drawn)		-0.7% (inactive)
Cc1cc(C)c(S(=O)(=O)NCC2CCC(C(=O)NCc3ccc4c(c3)OCO4)CC2)c(C)c1 (stereo not drawn)		-66.7% (inactive)
CCn1c(SCC(=O)NC2=NCCS2)nnc1C(C)NC(=O)c1ccccc1F (stereo not drawn)		19.2% (inactive)

From PubChem BioAssay AID504834 (National Center for Advancing Translational Sciences (NCATS), 2011)
